G9a inh – G9a (human) methyltransferase inhibition | Q96KQ7 | G9a H3K9 monomethylation, AlphaScreen, 2 h | Potency, µM (titrated, usually from 102 µM), for the others: at the top dose activity, negative = inhibition, hits mostly inhibitors | hit rate 8.8% among 350,000; note: potency is the fitted concentration of half-maximal effect; nearly all actives have a fitted effect of over 75% in size
Target sequence (Q96KQ7 913-1193 limits assumed): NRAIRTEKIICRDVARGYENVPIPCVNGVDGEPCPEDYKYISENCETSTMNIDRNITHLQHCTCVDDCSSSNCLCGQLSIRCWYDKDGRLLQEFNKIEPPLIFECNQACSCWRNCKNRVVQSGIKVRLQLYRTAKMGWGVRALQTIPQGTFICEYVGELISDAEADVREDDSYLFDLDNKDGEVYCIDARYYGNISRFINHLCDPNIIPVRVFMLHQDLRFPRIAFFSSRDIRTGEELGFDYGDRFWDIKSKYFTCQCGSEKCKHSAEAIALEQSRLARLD
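Enzyme 20 nM + cpd, 15 min RT; add b-H3K9 pep 500 nM / SAM 20 uM; 2 h RT; anti-H3K9me1 Ab 0.5 ug/mL + SA donor / anti-rabbit acceptor beads 20 ug/mL each, 10 min; AlphaScreen read.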
MmCpn inh – M. maripaludis TRiC chaperonin inhibition; purified Mm-Cpn ATPase, ADP Transcreener TR-FRET; Potency, µM (series often up to 76.9 µM), inactives show at the highest dose activity, negative = inhibition, usual class: inhibitors; hit rate 0.031% among 330,000; note: potency is the fitted concentration of half-maximal effect; nearly all actives have a fitted effect of over 80% in size
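Reaction buffer contained 30 mM Tris pH 7.4, 100 mM KCl, 5 mM MgCl2 and 1 mM DTT. Mm-CPN (25 nM final) hydrolysed 10 uM ATP over 30 min at 37°C; ADP was read by HTRF.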
VDR inhibitor – inhibitors of human vitamin D receptor; hit rate 0.93% among 400,000; VDR-SRC2-3 peptide fluorescence polarization, 2 h; Potency, µM, for inactives: max response, negative = inhibition, usual class: inhibitors; AID 504847; note: potency is the fitted concentration of half-maximal effect
Target sequence (P11473 whole entry, looked up): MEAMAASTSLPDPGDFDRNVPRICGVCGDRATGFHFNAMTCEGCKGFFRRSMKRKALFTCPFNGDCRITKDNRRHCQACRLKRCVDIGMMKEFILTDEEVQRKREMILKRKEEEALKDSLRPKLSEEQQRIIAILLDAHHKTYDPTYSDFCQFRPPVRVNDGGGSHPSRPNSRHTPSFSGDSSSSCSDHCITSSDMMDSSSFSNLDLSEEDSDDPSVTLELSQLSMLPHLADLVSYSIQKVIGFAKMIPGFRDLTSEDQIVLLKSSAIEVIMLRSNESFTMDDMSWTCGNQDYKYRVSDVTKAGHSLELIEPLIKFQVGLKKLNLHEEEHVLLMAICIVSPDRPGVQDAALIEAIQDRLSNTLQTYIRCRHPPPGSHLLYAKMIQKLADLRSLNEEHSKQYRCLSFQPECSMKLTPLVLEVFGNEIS
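Fluorescence polarization assay of small-molecule disruption of VDR binding to coregulator peptide SRC2-3. Compounds and controls pin-transferred, then read after 2 h incubation at ambient room temperature.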
PLK1 PBD inh – PLK1 (human) polo-box domain binding inhibition. Plk1 PBD binding of FITC phosphopeptide, fluorescence polarization. Potency, µM, without a hit: max response, negative = inhibition, actives largely listed as inhibitors. AID 720504. P53350. hit rate 2.8% among 360,000; note: potency is the fitted concentration of half-maximal effect; series mostly up to about 57 µM; nearly all actives have a fitted effect of over 65% in size
CCT modulator – modulators of cytosolic chaperonin (CCT/TRiC) activity | purified chaperonin ATPase assay, HTRF ADP detection, 30 min | activity change, % (test concentration not listed), hits read low | hit rate 0.3% among 360,000 | AID 651819; in the data active = activity change below about -30%
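Enzyme 40 or 20 nM (batch-dependent) in Tris pH 7.4/KCl/MgCl2/DTT; cpd 76 uM single point; ATP 10 uM; 30 min 37 °C; Transcreener ADP HTRF detection, 30 min RT; ratio 665/615.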
Sfp inh – blocks B. subtilis Sfp PPTase activity; Q9F4F7; Biochemical Sfp PPTase activity, qHTS; Potency, µM, without a hit: largest response in the series, negative = inhibition, most hits filed as inhibitors; hit rate 3.5% among 310,000; AID 1490;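 note: the enzyme is Sfp with the accession as filed and its product quenches rhodamine fluorescence; potency is the fitted concentration of half-maximal effect; 0% = enzyme reaction without inhibitor and -100% = no enzyme wells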
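Buffer: 50 mM Hepes-Na pH 7.6, 10 mM MgCl2, 0.01% Nonidet P-40, 0.01% BSA. Enzyme 15 nM, pre-exposed to compound 15 min; substrates then added and fluorescence change tracked over 30 min.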
Starred values were filed as active, the others as inactive; ? = inconclusive; / = no result shown; [ ] = another dose, or the depositor's remark. This is a sample that favours compounds with a hit; in the whole collection about 10% have one here. Unless noted, calls come from the whole dose curve; as a rule, active = well fitted curve in the direction sought with a large enough effect; inconclusive = small, poorly fitted or top-dose-only effect, or another doubt; inactive = no such curve, though single readings can be large; an effect the other way counts as inactive or inconclusive. Unless noted, % is set by controls: 0 for no effect and ±100 for the full control effect.

SMILES	G9a inh	MmCpn inh	VDR inhibitor	PLK1 PBD inh	CCT modulator	Sfp inh
N#CCCN1CCN(C(=S)c2ccc(-c3cccc(Cl)c3)o2)CC1	8.9µM*	-4%	6%	-27%	1	45µM*
Cc1cc(C)cc(NC(=O)COc2coc(CN3CCc4ccccc43)cc2=O)c1	50µM*	1%	1%	-8%	1	/
CCN(CC)S(=O)(=O)c1ccc2c(c1)N(CC(=O)N(C)Cc1ccccc1)C(=O)CO2	1%[59 µM]	/	-15%	/	/	/
COc1ccc(NC(=O)CSc2nc3ccccc3n2CC(=O)N(C)C2CCCCC2)cc1	-2%[12.7 µM]	/	15%	/	/	/
CCOC(=O)c1csc(N)c1-c1ccc([N+](=O)[O-])cc1	11µM*	-1%	?	?	3	50µM*
COc1ccc(-n2c(=S)[nH]c3sc4c(c3c2=O)CCN(C)C4)cc1	14µM*	-1%	/	/	/	?
CN=C1C([N+](=O)[O-])=CC=C2C1=NC1(CCCCC1)N2O	?	0%	4%	-5%	-2	8.9µM*
O=c1[nH]ccc2c(S(=O)(=O)N3CCCNCC3)cccc12	1%[59 µM]	/	-5%	/	/	6%
Cc1cccc(-n2c(O)c(C=Nc3ccccc3O)c3ccccc3c2=O)n1	23%	1%	-6%	12%	0	?
CCN(CC)c1ncnc2c1cnn2-c1cc(Cl)ccc1C	-3%[59 µM]	/	1%	/	/	/
O=C(CN1C(=O)C2(SCC(=O)N2c2ccc(F)cc2)c2ccccc21)NCCc1ccccc1 (stereo not given)	-10%[59 µM]	/	-5%	/	/	/
CCN(CC)c1ccc(NC(=O)c2cnc3ccccn3c2=O)c(C)c1	1.8µM*	-1%	5%	-6%	-1	4%
CCOc1ccc(C2C(=O)N(C3CCCCC3)CC(=O)N2C2CCCC2)cc1OC (stereo not given)	12%[59 µM]	/	6%	/	/	/
Cc1ccc(S(=O)(=O)N(CCc2ccccc2)CC(=O)Nc2cc(C)ccc2C)cc1	-27%[59 µM]	/	6%	/	/	/
C/C=C/c1ccc(OCC(=O)Nc2ccc(C(N)=O)cc2)c(OC)c1	-32%	-1%	-17%	-7%	-5	2%
CCOC(=O)c1cc2c(=O)n3ccccc3nc2n(Cc2ccco2)c1=NC(=O)c1ccc(Br)cc1	-4%[59 µM]	/	89µM*	/	/	/
Cn1c(=O)oc2cc(S(=O)(=O)Nc3cccc(C(=O)O)c3)ccc21	-10%[12.7 µM]	1%	5%	-2%	0	-4%
Nc1ccc2oc(-c3cc(Br)ccc3Cl)nc2c1	16%	-8%	-25%	30µM*	-3	10%
Cn1nnnc1SCCCNCc1cccc(OCc2ccccc2)c1	1%[59 µM]	/	6%	/	/	/
CCOC(=O)CC(=O)CSc1nc2c(sc(=S)n2-c2ccccc2)c(=O)[nH]1	0%	0%	-16%	-16%	-1	10%
CC(=O)N1CCC(N(C(=O)Nc2ccc(C)c(F)c2)C(C)C)CC1	-35%[59 µM]	/	1%	/	/	/
CCN1CCN(c2ccc(NC(=O)c3ccc(Br)o3)cc2)CC1	-2%	0%	2%	3%	0	16%
COc1ccc(C(=O)/C=C/c2cc(OC)c(O)c(OC)c2)c(F)c1	8.9µM*	-5%	?	2%	0	79µM*
CCOC(=O)c1[nH]c2ccccc2c1NC(=O)c1c(F)cccc1F	-10%[59 µM]	/	-12%	/	/	/
O=S(=O)(c1ccc(Cl)cc1)c1nc(-c2ccccc2)oc1N1CCN(c2ccccc2)CC1	-23%[59 µM]	/	-6%	/	/	/
SMILES	G9a inh	MmCpn inh	VDR inhibitor	PLK1 PBD inh	CCT modulator	Sfp inh
COc1ccco1	/	/	9%	/	/	6%
COCC(=O)Oc1c(S(=O)(=O)c2ccc(C)cc2)c(C)nn1C(C)(C)C	-3%	-2%	-1%	-4%	1	5%
O=C(C[n+]1cc(Br)cc2ccccc21)c1ccc(Br)cc1	28µM*	-2%	-15%	?	-6	-5%
Cc1ccc2sc(N3CCN(CCNC(=O)c4ccco4)CC3)nc2c1C	45µM*	0%	-11%	0%	0	/
N#Cc1ccc(OCC(=O)NN2Cc3ccccc3C2=N)cc1	-40%	-3%	-7%	?	-1	3%
COc1ccc(-c2cn3nc(SCC(=O)Nc4cccc(C)c4C)ccc3n2)cc1	-1%[59 µM]	/	10%	/	/	/
CCCCS(=O)CC(O)CSc1nc(-c2ccc(OC)cc2)cc(-c2ccccc2)c1C#N (stereo not given)	10%[59 µM]	/	-12%	/	/	/
Cc1ccc(C)c(N2CCN(C(=O)c3ccc(CSc4nc5ccncc5[nH]4)cc3)CC2)c1	14µM*	1%	18%	-7%	-1	-2%
Cc1ccc(NC(=O)CSc2ccc(-c3ccccn3)nn2)cc1	17%	-2%	1%	4%	2	-4%
COc1cc(C(=O)NCc2nc3cccnc3n2Cc2ccc(C)cc2)cc(OC)c1OC	25%[59 µM]	/	12%	/	/	/
CCc1ccccc1NNC(=O)CCc1ccccc1	28µM*	-3%	2%	1%	-1	14%
Cc1ccc(/C=C(\C#N)C(=O)NCc2ccco2)o1	?	1%	-13%	2%	1	50µM*
CCOC(=O)c1sc(NC(=O)COc2ccc3c(c2)OCO3)nc1C	40µM*	1%	9%	-9%	0	20%
COc1ccc(S(=O)(=O)N2c3ccccc3OCC2CC(=O)O)cc1 (stereo not given)	0%	0%	?	21µM*	-2	17%
O=C(NCCO)Nc1ccc2nc(-c3ccco3)c(-c3ccco3)nc2c1	/	?	/	/	/	18µM*
Cc1ccc(OCC(=O)NNC(=S)NC(=O)C(C)(C)C)c(Br)c1	25µM*	0%	2%	-20%	2	7%
CCOc1ccc(NC(=O)Cn2c(=O)cc(C)c3c(C)nn(-c4ccc(CC)cc4)c32)cc1	7%[59 µM]	/	6%	/	/	/
O=C1CC(N2CCCCCC2)C(=O)N1c1ccc(F)cc1 (stereo not given)	11µM*	1%	-6%	-2%	1	-5%
Cc1ccc(CNC(=O)CN2C(=O)CCn3nc(-c4ccccc4)cc32)cc1	-6%[59 µM]	/	10%	/	/	/
COc1ccc(S(=O)(=O)Nc2ccc(-c3ccc4nncn4n3)cc2)c(OC)c1	10µM*	-6%	?	19µM*	2	/
CCCCN(CC)CCCn1cnc2c([nH]c3ccc(Cl)cc32)c1=O	3%[59 µM]	/	2%	/	/	/
CC1CCC/C(=N/Nc2nc3ccccc3s2)C1 (stereo not given)	-7%	3%	-6%	30µM*	-1	?
CC1=CC(C)(C)Nc2ccc(OC(=O)C(Cc3ccccc3)N3C(=O)c4ccccc4C3=O)cc21 (stereo not given)	?	1%	-13%	-8%	0	29%
S=c1[nH]nc(CSc2nc3ccccc3s2)o1	1.6µM*	2%	-7%	?	-2	-20%
COc1cccc([C@@H]2Oc3ccc(Br)cc3C(=O)[C@H]2OC(=O)NCCOc2ccccc2)c1	/	/	-3%	/	/	20%
